We go through 22 sequences from the supplement of paper PMC6555819.

This experiment concerns PPARg:RXRa DBDmut IVT, anti-RXR (DBD mutation: RXRa K156A/R161A, NR concentration 270 nM, RXRa partner concentration 90 nM). The experiment in a line: PBM binding z-score (relative to random genomic background probes); higher = stronger binding; sequences stand for … in GC…GCGATTGACAGCGTAGAATGAAGG
The method in brief: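 Binding z-scores were set against random background probes. The data came from custom Agilent 4×180K protein-binding microarrays carrying double-stranded probes with 34-nt variable regions, incubated 1 h with ligand-free nuclear receptor dimers. Partner-specific antibodies detected binding, and scanned fluorescence was regression-normalized.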
With AGTCGAAGTTCACTAGGTAACGTAAGATTCAGCT, the PBM binding z-score came out at 1.76.

GCTAGTTGGTCCGTAAAAGGTCACACACCGGTCG had a PBM binding z-score of 0.234.

CGAACTAGGTCAGAACAGGACAGTGAAGGATGAT yielded a PBM binding z-score of 7.21.

CGAAATAGGTCAGAACAGGACAGTGAAGGATGAT yielded a PBM binding z-score of 6.51.

As for TAGCCTAGGTCATTCTGGGGCCAGTATAGAAAGC, the PBM binding z-score is 1.71.

Consider ATACCAAGGTGATCGTGACGTCGTTGATACTAAC, for which the PBM binding z-score stood at 0.791.

CGTCCAAGGTCAAGGTTAGTGAAAGAGACTCGAA showed a PBM binding z-score of 3.18.

In turn, TCGAGTAGGTTAGTCGGGGGATTCAGCCAACATA displayed a PBM binding z-score of 2.61.

Consider GCTCGGAGGGCAAGGTCAGAGCTTTGTCCGTAGA, for which the PBM binding z-score was determined as 0.731.

The sequence CCGAGTAGGTTATGGGGCATTCATGCAACGGTGA registered a PBM binding z-score of 3.37.

ACTAGCAGTCCAAGGGTCACTCAAGATTAGTCCG: the PBM binding z-score was -0.304.

In turn, ATCGAAAGGTCCTGAGGTGAGTATACAGAAAGGC showed a PBM binding z-score of -0.172.

In the case of AGTCAAAGTTCACTTGGTAACGTAAGATTCAGCT, the PBM binding z-score was determined as 0.263.

The sequence TCTAGCACGCCAGAGGGTCACTCAAGAGGTACGG gave a PBM binding z-score of 0.507.

In the case of CCAACTAGGTCAAGGTCAAAGTCGGTTTGTGCCA, the PBM binding z-score amounted to 8.26.

In the case of TCAGACAGGTGAAGGTAACACAGGTACGCAGTCG, the PBM binding z-score is 2.57.

Consider TTACCAAGGTGAGCTGAGGTCGTCGATCCAACTC, for which the PBM binding z-score worked out at 0.887.

Consider TCATATAGGTAAATGCTAGGTGAGAGTCCGATCT, for which the PBM binding z-score worked out at 3.83.

Regarding TCTTGTAGATTAAAGGTTAAGAAAGCCGAAGCCT, the PBM binding z-score came out at 1.85.

As for TCAGACAGGTGCAGGTAACTCAGGTACGCAGTCG, the PBM binding z-score is 1.83.

CGTCAAAGTTCAACTAAAGTAACGTAAAGCACGC showed a PBM binding z-score of 0.164.

In the case of AATACAGGGTCACTAGGCCAGACTAGGTACGAAT, the PBM binding z-score turned out to be 4.01.
